SW480 rereplic: inducers of DNA re-replication in SW480 colon cancer cells; SW480 DNA re-replication, Hoechst DNA content imaging, 48 h; Potency, µM (doses to about 46.1 µM), hits mostly activators; 340,000 compounds, 1.8% hits; note: nearly all actives have a fitted effect of over 55% in size
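Readout is total intensity of Hoechst-stained nuclei, excited at 405 nm and collected at 500-530 nm. Compound treatment lasted 48 hr at 37 C in 5% CO2 before staining.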
KB-3-1 tox: kills parental KB-3-1 adenocarcinoma cells. AID 1347075. KB-3-1 viability, CellTiter-Glo ATP luminescence, 72 h. Potency, µM (highest dose often 46.1 µM), actives largely listed as cytotoxic. 400,000 compounds, 1.4% hits; note: nearly all actives have a fitted effect of over 60% in size
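KB-3-1 cells, DMEM (no phenol red) + 10% FBS; compound by pin transfer, 72 h, 37 °C. Readout: CellTiter-Glo luminescence after 10 min. Data normalized, curve-fitted.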
ELG1 DNA repair: ELG1-dependent DNA repair inhibition. 330,000 compounds, 2.3% hits. Potency, µM (doses to about 46.1 µM), hits mostly inhibitors. HEK293T ELG1-luciferase reporter, luminescence, 16 h; DNA damage induced by 5-fluorouridine. AID 504467; note: nearly all actives have a fitted effect of over 55% in size
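5-Fluorouridine DNA damage + compound/DMSO, 2,000 cells/well, 16 h, 37 °C/5% CO2. ONE-Glo, 30 min RT, luminescence. Readout = decrease in reporter signal.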
MCF10A rerep: inducers of DNA re-replication in MCF 10A breast cells; MCF 10A DNA re-replication, Hoechst nuclear intensity, 48 h; Potency, µM (series often up to 46.1 µM), actives largely listed as activators; 350,000 compounds, 2.9% hits; note: nearly all actives have a fitted effect of over 50% in size
KB-V1 cytotox: kills drug-selected multidrug resistant KB-V1 cells. KB-V1 MDR cells viability, CellTiter-Glo, 72 h. Potency, µM (top dose mostly 46.1 µM), actives largely listed as cytotoxic. 400,000 compounds, 3.4% hits; note: nearly all actives have a fitted effect of over 60% in size
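Luminescent ATP read-out (CellTiter-Glo, 10 min) measures survival of drug-selected KB-V1 MDR cells after 72 h, 37 degrees C compound exposure. Medium: phenol-red-free DMEM, 10% FBS. Values from fitted concentration-response curves.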
Large screens that a line does not name were inactive. In the library only some 8.1% were active in any assay of this set; here they are far more common. Calls come from the whole dose curve; as a rule, active = well fitted curve in the direction sought with a large enough effect; inconclusive = small, poorly fitted or top-dose-only effect, or another doubt; inactive = no such curve, though single readings can be large; an effect the other way counts as inactive or inconclusive.

CCOC(=O)C1CCCN(CC(O)COc2ccc(OC)cc2C(C)(C)C)C1 (stereo not drawn)	none
CCCNC(=O)Nc1ccc2c(c1)N(C)C(=O)c1ccccc1S2	KB-3-1 tox inconclusive, KB-V1 cytotox 21µM
O=C(OCc1ccccc1)N1CCOCCOCCN(C(=O)OCc2ccccc2)CCOCCOCC1	ELG1 DNA repair 10µM, KB-V1 cytotox inconclusive
O=C(c1csc2c1CCCC2)N1CCN(c2cccc(C(F)(F)F)c2)CC1	MCF10A rerep inconclusive, KB-V1 cytotox 21µM
CCCCOC(=O)Nc1nc2ccc(OC)cc2s1	ELG1 DNA repair inconclusive
COCC1CCN(c2nc3nonc3nc2N2CCSCC2)C1 (stereo not drawn)	none
CCOc1ccccc1NC(=O)c1cc(S(=O)(=O)N2CCOCC2)ccc1C	KB-V1 cytotox inconclusive
O=C(CCc1ccccc1)NC(=S)Nc1cc(C(F)(F)F)ccc1N1CCOCC1	SW480 rereplic inconclusive, KB-3-1 tox inconclusive, KB-V1 cytotox inconclusive
OC1C2(Cc3ccccc3)CN3CCN(C2)CC1(Cc1ccccc1)C3 (stereo not drawn)	none
COc1ccc(NC(=O)C(c2ccccn2)N(C(C)=O)c2ccc(C)cc2)cc1 (stereo not drawn)	ELG1 DNA repair inconclusive, KB-V1 cytotox 18µM
O=C(O)c1ccccc1C(=O)Nc1ccc(Br)c(C(F)(F)F)c1	ELG1 DNA repair inconclusive
COc1ccc(C(=O)Nc2ccc(S(=O)(=O)N3CCN(C)CC3)cc2)cc1[N+](=O)[O-]	MCF10A rerep inconclusive
N=c1c(C(=O)NCc2ccc3c(c2)OCO3)cc2c(=O)n3ccccc3nc2n1CC1CCCO1 (stereo not drawn)	SW480 rereplic 23µM, KB-3-1 tox inconclusive, MCF10A rerep inconclusive
Fc1ccc2nc(Nc3nc4c(F)cc(F)cc4s3)sc2c1	KB-3-1 tox inconclusive, ELG1 DNA repair inconclusive, MCF10A rerep 15µM, KB-V1 cytotox inconclusive
CCC(C)Sc1cccc(-c2nc3cnccn3c2NC2CCCCC2)c1 (stereo not drawn)	SW480 rereplic inconclusive, KB-3-1 tox inconclusive, ELG1 DNA repair inconclusive, MCF10A rerep 18µM, KB-V1 cytotox inconclusive
COc1cc(/C=C/c2cc(C(F)(F)F)[nH]c(=O)n2)cc(OC)c1OC	SW480 rereplic 21µM, KB-3-1 tox inconclusive, ELG1 DNA repair inconclusive, MCF10A rerep inconclusive
COc1ccc(Oc2ccc3c(C(F)(F)F)cc(C(F)(F)F)nc3n2)cc1	KB-V1 cytotox 16.4µM
CN(CCNC(=O)c1cc2c(=O)n(C)c3ccccc3c2n1C)Cc1ccccc1	KB-3-1 tox inconclusive, ELG1 DNA repair inconclusive, MCF10A rerep 21µM
COc1ccc(C(CNC(=O)c2ccc(OCC3CCCO3)cc2)N2CCOCC2)cc1 (stereo not drawn)	none
O=S(=O)(NCc1ccccc1)c1ccc(Cl)cc1	ELG1 DNA repair inconclusive
Cn1ncc(Cl)c1C(=O)Nc1nc2ccc(Cl)cc2s1	ELG1 DNA repair inconclusive
CCn1cc(C(=O)OCc2ccc(F)cc2)c(=O)c2ccc(C)nc21	ELG1 DNA repair inconclusive, KB-V1 cytotox inconclusive
CNC(C)C#Cc1ccc2oc3cccc(OC)c3c(=O)c2c1 (stereo not drawn)	ELG1 DNA repair inconclusive
O=C(NCc1c(Cl)cccc1Oc1ccccc1)c1ccccc1	MCF10A rerep inconclusive, KB-V1 cytotox 12µM
Cn1c(SCC(=O)Nc2nccs2)nnc1C12CC3CC(CC(C3)C1)C2	KB-V1 cytotox 21µM
CCN(CC(=O)Nc1cccc(OC)c1)c1ncnc2sc(C)c(C)c12	KB-3-1 tox inconclusive, ELG1 DNA repair inconclusive, KB-V1 cytotox 2.3µM
CCOc1ccc(NC(=O)Cn2c(=O)oc3cc(Cl)ccc32)cc1	none
Cc1cnc(NC(=O)Cc2ccc(Br)cc2)s1	none
COc1ccc(S(=O)(=O)N(C(=O)c2ccco2)c2cc3sc(=O)oc3c3ccccc23)cc1	SW480 rereplic inconclusive, KB-3-1 tox inconclusive, ELG1 DNA repair inconclusive, MCF10A rerep 18µM
Cc1ccc(NC(=O)[C@H](Cc2ccccc2)NC(=O)[C@@H]2Cc3ccccc3CN2)c(C)c1	none
COc1cccc(C(=O)NCCS(=O)(=O)NCCCc2ccccc2)c1	KB-V1 cytotox 16.4µM
CCOc1ccc2[nH]c3c(NCCC(C)C)ncnc3c2c1	SW480 rereplic inconclusive, KB-3-1 tox inconclusive, ELG1 DNA repair inconclusive, MCF10A rerep 12µM
CCCCOC(=O)/C(=C\c1ccc([N+](=O)[O-])o1)NC(=O)c1ccccc1	none
Nc1c(C(=O)N2CCCCC2)sc2nc3c(cc12)CCCC3	ELG1 DNA repair inconclusive, MCF10A rerep inconclusive
COc1ccccc1/C=C/c1ccnc2ccccc12	none (no result: SW480 rereplic, ELG1 DNA repair, MCF10A rerep)
COc1cccc(C(=O)NCCS(=O)(=O)N2CCC(C)CC2)c1	KB-V1 cytotox 23.1µM
O=S(=O)(Nc1cc(Sc2ncn[nH]2)c(O)c2ccccc12)c1ccccc1	SW480 rereplic 10µM, ELG1 DNA repair 23µM, MCF10A rerep 1µM
c1ccc(Cn2nnc3c(N4CCc5ccccc5C4)ncnc32)cc1	ELG1 DNA repair inconclusive, MCF10A rerep inconclusive, KB-V1 cytotox 15µM
C[n+]1c(/C=C/c2ccnc3ccccc23)cc(/C=C/c2ccnc3ccccc23)c2ccccc21	none (no result: SW480 rereplic, ELG1 DNA repair, MCF10A rerep)
CCCN1C(=O)/C(=C\c2nc3ccccc3c(=O)[nH]2)c2ccccc21	MCF10A rerep inconclusive, KB-V1 cytotox inconclusive
O=C(N/N=C/c1coc2ccccc2c1=O)c1cn(-c2ccccc2)nc1-c1ccc(F)cc1	none
COc1ccc2[nH]c(=O)c(CN(Cc3cccs3)C(=S)Nc3cccc(C)c3)cc2c1	ELG1 DNA repair 5.8µM, MCF10A rerep inconclusive, KB-V1 cytotox inconclusive (no result: SW480 rereplic)
O=C(NC1CCCCC1)N1CCCCCC1	none
CCOc1ccc(-c2cccc(NC(=O)c3cccs3)c2)nn1	ELG1 DNA repair inconclusive
CC(CCc1ccccc1)NC(=O)COC(=O)C(CCC(N)=O)NC(=O)c1ccc(F)cc1 (stereo not drawn)	none
CCOC(=O)c1c(NC(=O)CSc2nnc(-c3c[nH]c4ccccc34)n2CCOC)sc2c1CCCC2	SW480 rereplic inconclusive, KB-3-1 tox 18µM
CN1CCN(c2ccc(NC(=S)NC(=O)c3cccc4c(Cl)cccc34)cc2)CC1	SW480 rereplic 21µM, MCF10A rerep inconclusive
O=C(O)c1cccc(Nc2nc3ccccc3nc2NS(=O)(=O)c2ccc(F)cc2)c1	KB-V1 cytotox inconclusive
CCCNC(=O)Cn1c(=O)/c(=C/c2ccc(-c3ccc([N+](=O)[O-])cc3)o2)s/c1=C\C(=O)C(C)(C)C	SW480 rereplic 7.3µM, KB-3-1 tox inconclusive, MCF10A rerep 18µM (no result: ELG1 DNA repair)
COC1=CCC2([N+](=O)[O-])CN(CCO)CC1([N+](=O)[O-])C2 (stereo not drawn)	none
COc1ccccc1N(CN1CCCC1=O)C(=O)c1c(F)cccc1F	none
O=C(Nc1cc(C(F)(F)F)ccc1N1CCOCC1)c1ccncc1	none

Screening results as filed in PubChem.
